Mito fusion act = mitochondrial division inhibition or fusion activation. hit rate 0.23% among 320,000. Potency, µM (series often up to 46.1 µM), hits mostly activators. S. cerevisiae fusion-defective mutant growth rescue, CellTiterGlo 48 h; note: nearly all actives have a fitted effect of over 45% in size
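Read-out: ATP-based luminescence (CellTiterGlo, 10 min ambient) reporting growth of fusion-defective ts yeast after 48 hours at 37C on glycerol/ethanol YPEG medium in the presence of compound.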
MCF10A rereplic = DNA re-replication induction in MCF 10a cells | AID 624296 | MCF 10A DNA re-replication, Hoechst nuclear intensity, 48 h | hit rate 2.9% among 350,000 | Potency, µM (top dose mostly 46.1 µM), actives largely listed as activators; note: nearly all actives have a fitted effect of over 50% in size
A-T KAP1 phos = potential ataxia-telangiectasia treatments restoring KAP-1 phosphorylation. Potency, µM (series often up to 57.5 µM), usual class: activators. F2112 A-T fibroblasts, KAP-1 phosphorylation AlphaLISA; neocarzinostatin DNA damage 30 min before lysis. hit rate 0.19% among 320,000; note: nearly all actives have a fitted effect of over 45% in size
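ATM-like activity read as KAP-1 phosphorylation via AlphaLISA donor/acceptor antibody pairs after lysis and 6 hr at 25C. Cells were ATM-null patient fibroblasts (F2112, hTERT), dosed 60 min, then exposed to the DSB inducer NCS for 30 min.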
SW480 rereplic = DNA re-replication induction in SW480 cells | SW480 DNA re-replication, Hoechst DNA content imaging, 48 h | Potency, µM (top dose mostly 46.1 µM), hits mostly activators | hit rate 1.8% among 340,000 | AID 624297; note: nearly all actives have a fitted effect of over 55% in size
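Cells (250 per well) received 23 nL compound or DMSO by pin tool and were kept 48 hr at 37 C, 5% CO2. Nuclei were then stained with Hoechst for 40 min and scanned for DNA content.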
Integrin act MD = activators of alpha7 integrin expression for muscular dystrophy. alpha7betagal myoblasts, beta-gal FDG fluorescence, 48 h. Potency, µM (series often up to 38.3 µM), actives largely listed as activators. hit rate 0.064% among 350,000. AID 624291; note: nearly all actives have a fitted effect of over 60% in size
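Alpha7betagal+/- myoblasts (passage 13) were plated 16-24 hr, then exposed to compounds (1:260 dilution of DMSO stock) for 48 hours at 37C. After MPER lysis, β-galactosidase reporter activity was read as FDG fluorescence (ex 480/em 540) after 30 minutes.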
Hits are given with their value; - = inactive; ? = inconclusive; . = no result given; [ ] = remark or other dose. This is a sample that favours compounds with a hit; in the whole collection about 4.2% have one here. Calls come from the whole dose curve; as a rule, active = well fitted activation curve with a large enough effect; inconclusive = small, poorly fitted or top-dose-only effect; inactive = no such curve, though single readings can be large or run the other way.

SMILES	Mito fusion act	MCF10A rereplic	A-T KAP1 phos	SW480 rereplic	Integrin act MD
C/C=C(\C)CN1CCC(n2nccc2NC(=O)CCc2ccccc2)CC1	-	-	-	-	-
COc1cccc(N2CCN(C(=O)c3ccc(CS(=O)c4ccccc4C)o3)CC2)c1 (stereo not given)	-	?	-	5.8µM	-
COc1ccccc1C(=O)OCCc1ccccc1	.	-	.	-	-
NS(=O)(=O)c1ccc(NC(=O)Nc2ccc3c(c2)OCO3)cc1	-	-	-	-	-
CCOC(=O)C(=CNc1cc(Cl)c(-c2ccco2)c(Cl)c1)C(=O)OCC	-	16µM	-	-	-
COc1ccc(N2CC(NC(=O)N3CCN(c4ccccc4)CC3)CC2=O)cc1 (stereo not given)	-	-	-	-	-
CNc1c(NS(=O)(=O)c2ccc(F)c(Cl)c2)c(=O)oc2ccccc12	-	-	-	-	-
O=C(CCN1CCOCC1)c1ccc2c(c1)OCCO2	-	6.51µM	-	?	-
CCC1(c2ccccc2)CN(C)C1=O (stereo not given)	.	.	.	.	-
COc1ccccc1/C=C/C(=O)c1ccc(NC(C)=O)cc1	?	16µM	-	-	-
COc1ccc(-c2sc3ccccc3c2-c2ccc(OCCN3CCCCC3)cc2)cc1	.	?	-	?	-
COc1ccccc1S(=O)(=O)Cc1ccc(C(=O)N2CCN(c3cccc(Cl)c3)CC2)o1	-	15µM	-	?	-[7.66 µM]
Nc1c(C(=O)Nc2ccccc2)c2nc3ccccc3nc2n1CCCN1CCOCC1	-	10µM	-	18µM	-
OC(CN1CCN(c2ccccn2)CC1)Cn1c2ccc(Cl)cc2c2cc(Cl)ccc21 (stereo not given)	-	20.6µM	-	?	-
COC(=O)C=C1CCC2C3CCC4=CC(=O)CCC4(C)C3C(=O)CC12C (stereo not given)	.	-	.	-	-
CC(=O)c1ccc(NS(=O)(=O)c2ccc(C)cc2)cc1	-	?	-	-	-
Clc1cc2cccnc2c2ncccc12	-	-	-	-	-
O=C(Nc1nnc(-c2ccco2)o1)c1ccc([N+](=O)[O-])s1	-	20.6µM	-	?	-
COc1ccc([C@H]2CC(=O)C=C(c3ccccc3Oc3ccccc3)C2)cc1	-	-	-	-	-
CCCCNc1c(-c2ccc(-c3ccc(OC)cc3)c(OC)c2)nc2ccccn12	.	21µM	-	?	-
Cc1nn(CC(C)C)c(Cl)c1C(=O)N(c1ccc(Cl)cc1F)S(C)(=O)=O	-	21µM	-	-	?
Cn1cccc1/C=N/NC(=O)c1cc(-c2cccs2)nc2ccccc12	?	5.8µM	-	15µM	-
Cc1occc1C(=O)N/N=C/c1c(O)ccc2ccccc12	-	?	-	0.52µM	-
Cc1ccc(NC(=O)CCn2c(=S)oc3ccccc32)cc1	-	-	-	-	-
CCOC(=O)C1=C(CC)Nc2ccccc2N=C1NC(=O)Nc1ccc(Cl)c(Cl)c1	-	6.5µM	-	?	-
SMILES	Mito fusion act	MCF10A rereplic	A-T KAP1 phos	SW480 rereplic	Integrin act MD
Cc1ccc(C(=O)Nc2ccc(N3CCN(S(C)(=O)=O)CC3)cc2)cc1C	-	?	-	16µM	-
CCn1ncc([N+](=O)[O-])c1C(=O)N1CCCC1	-	-	-	-	-
Cc1c(C(=O)C(=O)NCc2ccco2)c2ccccc2n1C	-	-	-	-	-
Cc1cc2n(n1)C(c1ccc(N(C)C)cc1)Nc1ccccc1-2 (stereo not given)	-	21µM	-	21µM	-[7.66 µM]
N#Cc1c(N)n(CCCN2CCOCC2)c2nc3ccccc3nc12	-	?	-	?	-
C=CCn1c(CNc2ccccc2)nnc1SCC(=O)N/N=C/c1ccc(O)cc1O	-	16µM	-	-	-
Cc1nc(SCC(=O)Nc2ccc(F)cc2)c(C#N)c(C)c1CC(=O)c1ccc(Br)cc1	-	16.4µM	-	?	-
C#C[C@@]1(O)CC[C@@H]2[C@H]3CCC4=C/C(=N\O)CC[C@H]4[C@@H]3CC[C@]21CC	.	?	.	-	.
CCN(CC)c1ccc(N=Cc2ccccc2[N+](=O)[O-])cc1	-	?	-	2.59µM	-
CCCN(CC(=O)Nc1ccc(Cl)cc1Cl)C(=O)/C=C/c1ccco1	-	9.2µM	-	-	-
O=C(CCCCCNC(=O)N1CCn2c1nc1ccccc12)N[C@H](C(=O)O)c1ccccc1	-	-	-	-	-
CCOC(=O)/C=C/C(=O)N1CCN(C(=O)/C=C/C(=O)OCC)CC1	-	14.6µM	-	?	-

Source: PubChem
